Laboratory results: PubChem BioAssay AID1159580 (chemical genetic matrix, 2015)
Where “and” joins values, the source holds several entries; their conditions need not be identical. Identical values can stand only once. The campaign covered roughly 5,500 compounds. About 2,000 (36%) were called active. About 18% were inconclusive and are not listed. Rule as the data show it: active = normalized growth mostly below about 0.91 (no sharp cut-off); inconclusive = no clear call, values can overlap the other calls; inactive = mostly above about 0.92. This is one part of the list.

Assay: chemical genetic growth profiling, strain panel (AID 1159580);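 also: tested at 20 µM; growth read once vehicle control cultures reached saturation at 30 °C; 1 = growth at the plate median or of vehicle wells; lower values mean less growth of the strain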
Conditions: growth OD

Measured: normalized growth

NCCCS(=O)(=O)O
inactive: S. cerevisiae deletion strains, locus YKL068W, hits give low values 0.995 | S. cerevisiae deletion strains, locus YKL085W, strain MDH1 (second series), hits give low values 0.986 | S. cerevisiae deletion strains, locus YKL085W, strain MDH1, hits give low values 0.986 | S. cerevisiae deletion strains, locus YKL160W, strain elf1, hits give low values 1 | S. cerevisiae deletion strains, locus YKL190W, strain CNB1, hits give low values 0.993 | S. cerevisiae deletion strains, locus YKR001C, strain vps1, hits give low values 0.994 | S. cerevisiae deletion strains, locus YKR026C, strain gcn3, hits give low values 1 | S. cerevisiae deletion strains, locus YKR091W, strain srl3, hits give low values 1.01 | S. cerevisiae deletion strains, locus YLL001W, strain dnm1, hits give low values 1.03 | S. cerevisiae deletion strains, locus YLL026W, hits give low values 1.01 | S. cerevisiae deletion strains, locus YLL041C, strain sdh2, hits give low values 1.01 | S. cerevisiae deletion strains, locus YLR027C, strain aat2, hits give low values 0.996 | S. cerevisiae deletion strains, locus YLR039C, strain RIC1, hits give low values 0.986 | S. cerevisiae deletion strains, locus YLR058C, strain SHM2, hits give low values 0.965 | S. cerevisiae deletion strains, locus YLR102C, strain apc9, hits give low values 0.993 | S. cerevisiae deletion strains, locus YLR113W, strain HOG1, hits give low values 0.954 | S. cerevisiae deletion strains, locus YLR221C, strain rsa3, hits give low values 1.01 | S. cerevisiae deletion strains, locus YLR258W, strain gsy2, hits give low values 1.01 | S. cerevisiae deletion strains, locus YLR262C, strain YPT6 (second series), hits give low values 1.02 | S. cerevisiae deletion strains, locus YLR262C, strain YPT6, hits give low values 1.05 | S. cerevisiae deletion strains, locus YLR268W, strain sec22, hits give low values 1.04 | S. cerevisiae deletion strains, locus YLR320W, strain mms22, hits give low values 1.01 | S. cerevisiae deletion strains, locus YLR330W, strain CHS5, hits give low values 0.983 | S. cerevisiae deletion strains, locus YLR342W, strain FKS1 (second series), hits give low values 0.99 | S. cerevisiae deletion strains, locus YLR342W, strain FKS1, hits give low values 1.02 | S. cerevisiae deletion strains, locus YLR357W, strain rsc2, hits give low values 1.04 | S. cerevisiae deletion strains, locus YLR370C, strain arc18, hits give low values 1.01 | S. cerevisiae deletion strains, locus YLR371W, strain rom2, hits give low values 0.934 | S. cerevisiae deletion strains, locus YLR384C, strain iki3, hits give low values 1.01 | S. cerevisiae deletion strains, locus YLR418C, strain cdc73, hits give low values 1.01 | S. cerevisiae deletion strains, locus YML016C, strain PPZ1, hits give low values 0.984 | S. cerevisiae deletion strains, locus YML032C, strain rad52, hits give low values 0.994 | S. cerevisiae deletion strains, locus YML120C, strain ndi1, hits give low values 1.02 | S. cerevisiae deletion strains, locus YML124C, strain tub3, hits give low values 0.987 | S. cerevisiae deletion strains, locus YMR058W, strain fet3, hits give low values 1.04 | S. cerevisiae deletion strains, locus YMR078C, strain ctf18, hits give low values 0.999 | S. cerevisiae deletion strains, locus YMR125W, strain sto1, hits give low values 1.02 | S. cerevisiae deletion strains, locus YMR129W, hits give low values 1.01 | S. cerevisiae deletion strains, locus YMR205C, strain PFK2, hits give low values 1.02 | S. cerevisiae deletion strains, locus YMR223W, strain ubp8, hits give low values 0.96 | S. cerevisiae deletion strains, locus YMR231W, strain pep5, hits give low values 1.02 | S. cerevisiae deletion strains, locus YMR263W, strain SAP30, hits give low values 0.977 | S. cerevisiae deletion strains, locus YMR307W, strain GAS1, hits give low values 0.971 | S. cerevisiae deletion strains, locus YNL067W, strain RPL9B, hits give low values 1.01 | S. cerevisiae deletion strains, locus YNL071W, strain lat1, hits give low values 1.03 | S. cerevisiae deletion strains, locus YNL128W, strain TEP1, hits give low values 0.974 | S. cerevisiae deletion strains, locus YNL153C, strain GIM3, hits give low values 0.991 and 1.01 | S. cerevisiae deletion strains, locus YNL175C, strain NOP13, hits give low values 1 | S. cerevisiae deletion strains, locus YNL183C, strain NPR1, hits give low values 0.937 | S. cerevisiae deletion strains, locus YNL197C, strain WHI3, hits give low values 1.01 | S. cerevisiae deletion strains, locus YNL209W, strain ssb2, hits give low values 1.01 | S. cerevisiae deletion strains, locus YNL224C, strain SQS1, hits give low values 1.01 | S. cerevisiae deletion strains, locus YNL233W, strain BNI4, hits give low values 0.987 | S. cerevisiae deletion strains, locus YNL248C, strain rpa49, hits give low values 0.959 | S. cerevisiae deletion strains, locus YNL250W, strain rad50, hits give low values 0.976 | S. cerevisiae deletion strains, locus YNL271C, strain bni1, hits give low values 0.999 | S. cerevisiae deletion strains, locus YNL298W, strain CLA4, hits give low values 0.967 | S. cerevisiae deletion strains, locus YNL307C, strain MCK1, hits give low values 0.998 | S. cerevisiae deletion strains, locus YNL322C, strain KRE1 (second series), hits give low values 1.01 | S. cerevisiae deletion strains, locus YNL322C, strain KRE1, hits give low values 0.987 | S. cerevisiae deletion strains, locus YNR049C, strain mso1, hits give low values 1.01 | S. cerevisiae deletion strains, locus YNR052C, strain pop2, hits give low values 0.969 | S. cerevisiae deletion strains, locus YOL006C, strain TOP1, hits give low values 1.02 | S. cerevisiae deletion strains, locus YOL012C, strain htz1 0.962 | S. cerevisiae deletion strains, locus YOL147C, strain pex11, hits give low values 0.989 | S. cerevisiae deletion strains, locus YOR001W, strain rrp6, hits give low values 1.01 | S. cerevisiae deletion strains, locus YOR061W, strain CKA2, hits give low values 0.965 | S. cerevisiae deletion strains, locus YOR069W, strain VPS5, hits give low values 0.984 | S. cerevisiae deletion strains, locus YOR070C, strain gyp1, hits give low values 1.01 | S. cerevisiae deletion strains, locus YOR080W, strain dia2, hits give low values 1.03 | S. cerevisiae deletion strains, locus YOR083W, strain WHI5 (second series), hits give low values 1.02 | S. cerevisiae deletion strains, locus YOR083W, strain WHI5, hits give low values 1 | S. cerevisiae deletion strains, locus YOR106W, strain vam3, hits give low values 1.01 | S. cerevisiae deletion strains, locus YOR136W, strain idh2, hits give low values 0.981 | S. cerevisiae deletion strains, locus YOR144C, strain elg1, hits give low values 0.998 | S. cerevisiae deletion strains, locus YOR184W, strain ser1, hits give low values 0.983 | S. cerevisiae deletion strains, locus YOR231W, strain MKK1, hits give low values 0.976 | S. cerevisiae deletion strains, locus YOR265W, strain rbl2, hits give low values 1.02 | S. cerevisiae deletion strains, locus YOR270C, strain vph1, hits give low values 1.09 | S. cerevisiae deletion strains, locus YOR290C, strain snf2, hits give low values 1.01 | S. cerevisiae deletion strains, locus YOR316C, strain cot1, hits give low values 0.981 | S. cerevisiae deletion strains, locus YPL051W, strain arl3, hits give low values 1.01 | S. cerevisiae deletion strains, locus YPL055C, strain LGE1, hits give low values 0.993 | S. cerevisiae deletion strains, locus YPL078C, strain atp4, hits give low values 1.02 | S. cerevisiae deletion strains, locus YPL106C, strain sse1, hits give low values 1.01 | S. cerevisiae deletion strains, locus YPL240C, strain hsp82, hits give low values 1.03 | S. cerevisiae deletion strains, locus YPL241C, strain CIN2, hits give low values 0.997 | S. cerevisiae deletion strains, locus YPL256C, strain CLN2, hits give low values 0.964 | S. cerevisiae deletion strains, locus YPR119W, strain clb2, hits give low values 0.987 | S. cerevisiae deletion strains, locus YPR141C, strain kar3, hits give low values 0.973 | S. cerevisiae deletion strains, locus YPR163C, strain tif3, hits give low values 0.998 | S. cerevisiae deletion strains, locus YPR167C, strain met16, hits give low values 1 | S. cerevisiae deletion strains, strain wtn01, hits give low values 0.958 | S. cerevisiae strains, strain wild type, hits give low values 0.984
